# Records with an inconclusive call do not appear. A call without a number means that no potency is given here. Activity calls are given as the source filed them. The call rests on the fitted dose curve; in most records, active means well fitted inhibition curve with a large enough effect; inconclusive means small, poorly fitted or top-dose-only effect; inactive means flat fitted curve, though single readings scatter.
# Biological target: Glutathione peroxidase 1 (Homo sapiens) (UniProt P07203)
# Assay: Primary qHTS Assay for Inhibitors of Recombinant Selenoprotein Glutathione Peroxidase 1 (GPX1) (AID 1845191); further: nearly all actives have a fitted effect of over 65% in size
# Conditions: recombinant GPX1, GR-coupled NADPH fluorescence, 15 min; series mostly up to 48.8 µM; activity, negative = inhibition: at the top concentration
# From the text: Assay Provider: Elias S.J. Arner MD PhD.
# Department of Medical Biochemistry and Biophysics
# Karolinska Institutet, Solna, Stockholm, Sweden
# Selenoprotein glutathione peroxidases (GPX), like the ubiquitously expressed GPX1 and the ferroptosis modulator GPX4, enact their antioxidant activities by reducing hydroperoxides using glutathione. […] GPX1 and GPX4 inhibitors have thus shown promise as anti-cancer agents. Existing inhibitors are often promiscuous, or modulate GPX activity only indirectly, so novel direct inhibitors identified through screening against GPX1 and GPX4 could be valuable. Here, we developed optimized glutathione reductase (GR)-coupled GPX assays for the biochemical high-throughput screen (HTS) of almost 12,000 compounds with known mechanisms of action. Initial hits were triaged using a GR counter-screen, assessed for isoform specificity using a separate GPX2 assay, and were assessed for general selenocysteine-targeting activity using a thioredoxin reductase (TXNRD1) assay. With this suite of assays, we identified novel GPX1/GPX2- and GPX4-specific inhibitors and can here present a validated pipeline for future discovery research for selenoprotein-targeting agents.
# SEQUENCE No. (e.g., 1, 2, 3, etc.); […] (e.g., Cells, Incubation, Reagent, etc.); VALUE; DESCRIPTION.
# 1; Reagent 1; 3 uL; GPx1 enzyme or no enzyme control in 1536-well, black, solid Greiner assay plate.
# 2; Compound; 25 nL; Kalypsis pin tool (Wako USA) equipped with a 1536-well pin head.
# 3; Incubation; 30 min; room temperature.
# 4; Reagent 2; 1 uL; 10 nM GPX1, 1 mM GSH, 0.5 mM CHP, 0.5 mM NADPH, 100 nM GR, 0.01% BSA substrate
# 5; Detection; Fluorescence; ViewLux microplate reader, excitation 340 nm and emission 450 nm.
# 6; Incubation; 15 min; room temperature.
# 7; Detection; Fluorescence; ViewLux microplate reader, excitation 340 nm and emission 450 nm.
# NOTES (numbers refer to Sequence numbers above)
# 1. 3 uL of 16.66 nM GPX1 and 0.016% BSA in assay buffer (50 mM Tris-HCl, 2 mM EDTA (pH 7.5), 150 mM NaCl) was added to columns 3-48 of 1536-well assay plates using a BioRAPTR Flying Reagent Dispenser (Let's Go Robotics (LGR), Carlsbad, CA). A no-enzyme control (0.01% BSA in TES assay buffer) was added to columns 1-2.
# 2. 25 nL of test compounds and DMSO controls were added to each well with a pin tool (Kalypsys).
# 3. The assay plates were incubated for 30 minutes at room temperature.
# 4. 1 uL of master mix (500 nM glutathione reductase (GR), 5 mM reduced glutathione (GSH), 2.5 mM NADPH in assay buffer) was added. 1 uL of cumene hydroperoxide (CHP) ([2.5 mM] in 50% EtOH) was then added within 5 minutes to initiate the reaction. Final concentrations were: 10 nM GPX1, 1 mM GSH, 0.5 mM CHP, 0.5 mM NADPH, 100 nM GR, 0.01% BSA.
# 5. Initial fluorescence readout (t=0) at 340/450 nm was measured using a ViewLux multimodal detector (PerkinElmer, Waltham, MA).
# 7. Endpoint fluorescence readout (t=15) at 340/450 nm was measured 15 min after room temperature incubation.
# Glutathione peroxidase 1 (Homo sapiens), sequence (P07203 whole entry, looked up): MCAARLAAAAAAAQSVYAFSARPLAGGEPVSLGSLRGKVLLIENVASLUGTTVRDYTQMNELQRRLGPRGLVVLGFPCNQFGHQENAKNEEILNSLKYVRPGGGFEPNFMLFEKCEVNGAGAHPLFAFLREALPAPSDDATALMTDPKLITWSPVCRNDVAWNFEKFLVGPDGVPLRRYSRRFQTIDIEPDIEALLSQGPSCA
Compound,outcome,Potency,"activity, negative = inhibition"
COc1ccc2c(c1)c(C1=C(c3c[nH]c4ccccc34)C(=O)NC1=O)cn2CCCN(C)C,inactive,,
COC1CCC(C(=O)c2ccc3nc4c(cc3c2)CCCO4)CC1 (stereo not given),inactive,,
CN1CCN2c3ncccc3Cc3ccccc3C2C1 (stereo not given),,inactive,
Cc1cc2c(cc1C1(c3ccc(C(=O)O)cn3)CC1)C(C)(C)CCC2(C)C,inactive,,
COc1cc2nccc(Oc3ccc(NC(=O)Nc4cc(C)on4)c(Cl)c3)c2cc1OC,,inactive,
O=C(CCCN1CCN(c2ccc(F)cc2)CC1)NC1c2ccccc2CSc2ccccc21 (stereo not given),,,-13.9% (inactive)
CCCCC(C)(C)[C@H](O)C=C[C@H]1[C@H](O)CC(=O)[C@H]1CC=CCCCC(=O)O,inactive,,
CCOC(=O)c1c(CSc2ccccc2)n(C)c2cc(Br)c(O)c(CN(C)C)c12,inactive,,
COc1cc2ncnc(Nc3cc(Br)c(O)c(Br)c3)c2cc1OC,,inactive,
CC(C)CNc1ccnc(NCc2csc(-c3ccccc3)n2)n1,inactive,,
Cc1ccc(C(=O)N(CCCN)[C@@H](c2nc3cc(Cl)ccc3c(=O)n2Cc2ccccc2)C(C)C)cc1,,,0.435% (inactive)
CC(C)Oc1cc(Nc2nc(N[C@@H](C)c3ccc(F)cn3)ncc2Cl)[nH]n1,inactive,,
CCCCC(F)(F)[C@@]1(O)CC[C@H]2[C@H](CC(=O)[C@@H]2CCCCCCC(=O)O)O1,,inactive,
CNC(=O)c1c(-c2ccc(F)cc2)oc2cc(N(CCO)S(C)(=O)=O)c(C3CC3)cc12,,,2.53% (inactive)
C#CCN(C)CC1=Cc2ccccc2Oc2ccccc21,inactive,,
c1ccc(CNc2nc(N3CCOc4ccccc43)nc3c2CCCC3)cc1,inactive,,
O=C(NC[C@H](O)CO)c1ccncc1Nc1ccc(I)cc1F,inactive,,
N#Cc1c(N(CC(=O)O)CC(=O)O)sc(C(=O)O)c1CC(=O)O,,,3.72% (inactive)
O=C(CC12CC3CC(CC(C3)C1)C2)Nc1cccc2nc(NCCNCCO)ccc12,inactive,,
Cc1ccc(S(=O)(=O)OCC(=O)Nc2ccc(C(=O)O)c(O)c2)cc1,inactive,,

Compound,outcome,Potency,"activity, negative = inhibition"
Cc1ccc2c(c1)c1c(n2CCc2ccc(C)nc2)CCN(C)C1,,,-33.7% (inactive)
Cn1cc(-c2ccc3nnc(Sc4ccc5ncccc5c4)n3n2)cn1,inactive,,
O=C(NCCCCN1CCOCC1)c1cc2ccccc2o1,inactive,,
CNC(=O)c1ccc2c(C(=Nc3cccc(CN(C)C)c3)c3ccccc3)c(O)[nH]c2c1,,inactive,
Cc1c(C(=O)Nc2ccc(N3C[C@@H](C)O[C@@H](C)C3)nc2)cccc1-c1ccc(OC(F)(F)F)cc1,,inactive,
CC1=C(C(=O)Nc2cc3cn[nH]c3cc2F)C(c2ccc(C(F)(F)F)cc2)CC(=O)N1 (stereo not given),,inactive,
CC[C@H](C=C[C@@H](C)[C@H]1CC[C@H]2[C@@H]3CC=C4C[C@@H](O)CC[C@]4(C)[C@@H]3CC[C@]12C)C(C)C,inactive [at 27.7 µM],,
Cc1nc(C(=O)NCC(=O)O)c(O)c2ccc(Oc3ccccc3)cc12,,inactive,
N[C@@H](CC(=O)N1CCn2c(nnc2C(F)(F)F)C1)Cc1cc(F)c(F)cc1F,,inactive,
CCC[C@H](N[C@@H](C)C(=O)N1[C@@H]2CCCC[C@H]2C[C@H]1C(=O)O)C(=O)OCC,inactive,,
C=CCc1cccc(C=NNC(=O)CN2CCN(Cc3ccccc3)CC2)c1O,,,-8.09% (inactive)
CCN1CCN(c2ccc(Nc3cc(N(C)C(=O)Nc4c(Cl)c(OC)cc(OC)c4Cl)ncn3)cc2)CC1,,inactive,
O=C(Nc1cccc(C(F)(F)F)c1)Nc1cc(S(=O)(=O)NC2CC2)ccc1-c1ccsc1,inactive,,
O=C(O)Cc1cccc(OCCCN(Cc2cccc(C(F)(F)F)c2Cl)CC(c2ccccc2)c2ccccc2)c1,,,2.25% (inactive)
CCn1c(-c2nonc2N)nc2cncc(CNC3CCNCC3)c21,,inactive,
C=CC(=O)Nc1cccc(Sc2nc(Nc3ccc(N4CCN(C)CC4)cc3)ncc2Cl)c1,,inactive,
C[C@@]1(c2cc(-c3cncnc3)c(F)cc2F)CCSC(N)=N1,,inactive,
NS(=O)(=O)c1cc(Cl)c(Cl)c(S(N)(=O)=O)c1,,inactive,
CN(C)CCCNC(=O)c1ccc(-c2cc(O)c3ncccc3c2)cc1,,inactive,
Cc1cnc(CNC(=O)c2c(=O)c3ccc(N4CCCN(C)CC4)nc3n3c2sc2ccccc23)cn1,inactive [at 9.52 µM],,

# — PubChem BioAssay (NCATS)
